Beta2AR agonist: beta2AR agonists driving receptor internalization, primary screen, cell-based, FAP fluorogen, flow cytometry | Beta-2 adrenergic receptor (Homo sapiens), P07550 | Am2.2-beta2AR cells | response, % (no concentration beside the values) | actives 0.43% (n = 340,000) | AID 504454, 2011;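 active = response above a set limit, near 3 SD of response in nonfluorescent compounds, cut at about 42% in these data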
Target sequence (P07550 whole entry, looked up): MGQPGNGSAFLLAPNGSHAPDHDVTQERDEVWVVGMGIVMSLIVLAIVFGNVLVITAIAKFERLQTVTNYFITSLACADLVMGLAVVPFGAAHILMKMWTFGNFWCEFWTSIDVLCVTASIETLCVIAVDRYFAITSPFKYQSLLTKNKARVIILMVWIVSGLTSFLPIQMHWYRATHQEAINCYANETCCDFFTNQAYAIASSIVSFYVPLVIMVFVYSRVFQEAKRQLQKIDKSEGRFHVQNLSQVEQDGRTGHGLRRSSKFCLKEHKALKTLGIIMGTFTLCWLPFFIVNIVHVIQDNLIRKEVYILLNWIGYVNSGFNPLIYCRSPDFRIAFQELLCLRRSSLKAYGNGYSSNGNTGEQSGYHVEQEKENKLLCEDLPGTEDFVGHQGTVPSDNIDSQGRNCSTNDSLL
CF NFkB block: inhibitors of PAF-induced NF-kB signaling, primary screen, cell-based, GFP fluorescence, uHTS; actives 0.86% (n = 360,000); AID 588850, 2011; KKLEB NF-kB-GFP reporter, GFP fluorescence overnight; inhibition, % at 5 µM;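 active = at least 50% inhibition at 5 µM, scaled per plate between neutral and stimulator controls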;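 note: PAF is a Pseudomonas aeruginosa culture filtrate used as stimulus; plate controls were PAF-stimulated DMSO wells for no effect and unstimulated DMSO wells for full effect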
HIF-2a inh: HIF-2a reporter inhibitors, primary screen, luminescence, 786-0 RCC cells | 786-0 RCC cells HIF-2a reporter, luciferase luminescence, overnight | inhibition, % at 18.8 µM | actives 0.72% (n = 360,000) | AID 624352, 2012;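 active = inhibition of the luminescence signal of 40% or more relative to plate controls, in a single-dose primary screen at 18.75 µM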
Peg3 prom inh: Peg3 promoter-driven luciferase inhibitors, primary screen, cell-based, HeLa, luciferase luminescence | AID 588405, 2011 | actives 1.7% (n = 360,000) | inhibition, % at 20 µM | HeLa PEG-Prom luciferase reporter, overnight;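 active = inhibition of at least 50% at 20 µM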
KKLEB cytotox: cytotoxicity in KKLEB CF airway cells, primary screen, cytotoxicity control for CF NF-kB inhibitor project, cell-based, uHTS, fluorescence assay plates | KKLEB CF airway cells viability, ATPlite luminescence, overnight; hits give low values; cells stimulated with P. aeruginosa culture filtrate | activity change (cytotoxicity), % at 5 µM | actives 0.36% (n = 360,000) | AID 602141, 2011;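 active = corrected activity change at or below -50% at 5 µM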
TRPM1 prom inh: inhibitors of MITF-dependent TRPM1 promoter reporter, primary screen, cell-based, SK-MEL-5, single point, luciferase; SK-MEL-5 TRPM1 promoter luciferase, 24 h; inhibition, % at 12.5 µM; actives 0.83% (n = 330,000);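 active = mean inhibition across replicates of 60% or more, whatever share of single replicates reaches that level; inconclusive = some that reach 60%, reason not given; inactive = mean inhibition across replicates below 60%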
* marks the source's active call; other numbers are inactive results; u = inconclusive; x = no result shown. Sampled rows, rich in hits. Any-hit rate of the full collection: about 2.8%.

SMILES	Beta2AR agonist	CF NFkB block	HIF-2a inh	Peg3 prom inh	KKLEB cytotox	TRPM1 prom inh
O=C(CC1SC(=Nc2ccc(OC(F)F)cc2)N(CCC2=CCCCC2)C1=O)Nc1ccccc1F (stereo unspecified)	2.9	-19.8	-8.6	16.2	-16.3	2.0
COc1cc2ccccc2ccc1=NO	2.1	78.6*	5.0	-29.9	-11.7	9.1
COc1ccc(Nc2c(-c3ccc(F)cc3)nc3nc(C)cc(C)n23)cc1	x	x	-28.1	x	x	x
CN(C)CCCNc1cc(-c2ccccc2)nc2cc(-c3cccc(F)c3)nn12	23.9	-9.7	-47.3	101.0*	7.6	62.8*
CCOc1cc(C(=O)O/N=C(\N)c2ccccn2)cc(OCC)c1OCC	-5.7	-2.7	-56.0	83.6*	0.6	1.3
CCOc1ccc2nc(N(CCCN(C)C)C(=O)c3ccc(S(=O)(=O)N4CCc5ccccc5C4)cc3)sc2c1	30.1	-6.9	12.1	27.8	-27.7	73.5*
CCOC(=O)C1=C[C@@H](C2CCCC2)N(S(=O)(=O)c2ccc([N+](=O)[O-])cc2)[C@H]1c1ccccc1	x	11.2	-5.7	6.8	1.8	x
Cc1nc2c(OCc3ccc(Cl)cc3)cccn2c1N(C)C(=O)CCC1CCCC1	x	-54.8	-29.9	0.5	23.8	x
CN1CCN(c2ccc(CNC(=O)c3cccc4c(-c5ccc(F)c(F)c5)coc34)cc2)CC1	x	-8.6	-46.4	72.9*	-11.5	x
CCN(CC)C(=O)c1ncn2c1C(=O)N(C)CC2	x	11.5	12.1	3.1	-7.2	x
C[C@@H]1CN([C@H](C)CO)S(=O)(=O)c2ccc(C#Cc3ccccc3F)cc2O[C@H]1CN(C)C(=O)c1ccc2c(c1)OCO2	x	12.5	-25.4	56.5*	0.8	x
CC(C)(C)OC(=O)NCCCCCc1cn(CC(=O)NCCCCCCCCCCC(=O)N2CCN(C(=O)OC(C)(C)C)CC2)nn1	4.7	10.7	-80.0	-75.4	-8.7	16.8
Cc1ccccc1NC(=O)CSc1nc2ccccc2c2nc(CCn3cncc3C)nn12	-17.5	10.4	18.0	-95.3	-4.7	0.3
CCCCCOc1ccc(Br)cc1/C(C)=N/NC1=NCCN1	43.7*	51.8*	30.7	80.6*	-23.3	70.0*
O=C1/C(=C/c2ccc([N+](=O)[O-])cc2)C=C(c2ccccc2)N1c1ccc(O)cc1	-1.5	28.2	-21.1	15.4	-20.3	68.2*
COc1ccc(Cc2c(-c3ccccc3)nc3ccc(Br)cn23)c(C)c1	x	17.5	-235.7	-119.8	2.6	x
O=c1cc(-c2ccc(O)c(O)c2)oc2ccc3ccccc3c12	9.3	-91.9	5.6	20.1	-32.1	88.0*
CC(C)CNc1cc(N2CCCC2)ccc1[N+](=O)[O-]	-12.0	14.8	10.9	54.5*	-4.0	4.2
Cc1ccc(N2C(=O)C3C(c4ccccc4)N4CCCN4C3(C)C2=O)cc1 (stereo unspecified)	43.5*	-2.7	11.7	16.5	-9.8	2.9
O=c1cc(N=Nc2ccc(Cl)cc2)[nH]c(=O)[nH]1	51.0*	68.4*	13.8	110.7*	-7.4	-0.4
CC(=O)NC(c1ccco1)c1ccc2cccnc2c1O (stereo unspecified)	8.0	-6.9	5.3	12.5	4.5	51.9
COC(=O)Nc1ccc(S(=O)(=O)N2CCCc3ccccc32)cc1	8.2	17.5	-8.2	18.2	-15.5	7.0
C=CC[C@@H](CC(=O)N(CCO)Cc1ccccc1)C(=O)N[C@@H](COC(=O)[C@@H](CC=C)Cc1ccc(F)cc1)Cc1c[nH]c2ccccc12	4.8	29.7	14.9	43.3	-5.6	7.1
C[C@@H]1CN([C@@H](C)CO)C(=O)c2cc(NS(=O)(=O)c3ccc(F)cc3)ccc2O[C@@H](C)CCCCO[C@H]1CN(C)C(=O)NC1CCCCC1	x	-12.0	2.0	21.2	0.7	x

Screens (PubChem BioAssay)
